About 83,000 compounds went through this panel and 20% of them were active in at least one assay; those are over-represented in the sample as a whole.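 Cells were grown in 96-well plates and exposed to the test compound at a single concentration for 48 hours; results are reported as percent growth, with values below 10 considered active.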 Values without a mark were called inactive.

The test concerns ACHN renal. In words: NCI-60 one-dose screen, 48 h (100 = growth as untreated, 0 = no growth, -100 = all killed). The note with it: 10 µM unless noted.
Consider `CCc1oc2ccccc2c1C(=O)c1cc(I)c(O)c(I)c1`, for which the growth is 72.9%. With `COc1cccc2nc(Nc3cccc(NC(=O)c4cc(N5CCOCC5)cc(C(F)(F)F)c4)c3)ccc12` the figure was 45.1%. The result for `FC(F)(F)c1ccc(/C=N/Nc2nnc3n2N=C(c2ccc(Cl)cc2)CS3)cc1` reads 28.4%. `Nc1nc2ccc([C@@H]3Nc4ccc5[nH]ncc5c4[C@H]4[C@H]5CCC(C5)[C@H]43)cc2s1`: the growth is 29.7%.

In the case of `C/C=C(\C)C(C(=O)NC1CCCCC1)N(C(=O)C1CCc2cc(F)ccc2O1)c1ccc([N+](=O)[O-])cc1` (stereo not given), the growth is 89.7%.

Turning to `COc1cc(C2Nc3ccccc3S2)cc(CN2CCOCC2)c1O` (stereo not given), the growth was 88.3%. As for `C#CCNC(=S)N/N=C(\C)c1ccccn1`, the growth was 15.7%. In the case of `COc1cc2nccc(Oc3ccc(NC(=O)C4(C(=O)Nc5c(F)cc(F)cc5F)CC4)cc3)c2cc1Oc1ccc(N)cn1`, the growth is 50.9%. As to `COc1ccc2c(c1)CCCC21C(=O)Nc2ccccc21` (stereo not given), the growth was 105%. With `CCCCCCCCCC1=NC(C)(C)CN1C(C)(C)CO`, the growth is 93.6%. The result for `CCN(CC)CCCC(C)Nc1cnc(C(=O)Nc2cc(C)cc3cccnc23)cn1` (stereo not given) reads 77.9%; that for `C/C(CC(=O)NNc1ccc([N+](=O)[O-])cc1)=N\Nc1ccc([N+](=O)[O-])cc1`, 47.5%. With `COc1ccc2c(c1)CCCC21C(=O)Nc2c(Cl)cccc21` (stereo not given) the figure was 85.1%; with `CCN(CC)CCCNc1cccc2c(C)cc(OC)nc12`, 91.6%. The result for `Cc1nn(-c2ccc(Cl)cc2)c(=O)n1CCN1CCOCC1` reads 38.7%.

(Values after PubChem BioAssay (NCI).)
